Compound activity from PubChem.
LANA-H2A inh: blocks KSHV LANA binding to histone H2A/H2B. inhibition, % (test concentration not listed). AID 2629. Q9QR71. cell-free LANA-H2A/H2B peptide, fluorescence polarization. 320,000 tested, 0.6% active; in the data active = inhibition mostly above about 10%, no sharp cut-off; inactive = mostly below about 6.7%
A3G deaminase: APOBEC3G (human) deaminase inhibition | inhibition, % at 20 µM | 330,000 tested, 0.28% active | recombinant A3G, ssDNA deamination FAM/TAMRA fluorescence | AID 493012;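 active = inhibition of at least 40% at 20 µM, with no more than 30% in the related APOBEC3A deaminase screen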;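 note: plate controls were DMSO wells with A3G for no effect and wells lacking A3G enzyme for full effect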
Target sequence (Q9HC16 whole entry, looked up): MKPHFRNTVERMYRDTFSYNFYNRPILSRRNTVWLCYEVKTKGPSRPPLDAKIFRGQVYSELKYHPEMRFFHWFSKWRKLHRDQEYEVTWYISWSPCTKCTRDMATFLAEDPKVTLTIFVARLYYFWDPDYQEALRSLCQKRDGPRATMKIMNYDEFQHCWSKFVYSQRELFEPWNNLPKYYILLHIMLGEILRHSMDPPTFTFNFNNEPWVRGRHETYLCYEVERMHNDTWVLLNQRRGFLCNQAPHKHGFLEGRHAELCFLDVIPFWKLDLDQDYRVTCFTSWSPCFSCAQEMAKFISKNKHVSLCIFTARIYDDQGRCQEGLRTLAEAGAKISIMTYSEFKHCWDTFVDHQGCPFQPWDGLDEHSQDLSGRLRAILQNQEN
HDAC3 inh: blocks human histone deacetylase 3; O15379; recombinant HDAC3, fluorogenic peptide/trypsin coupled, fluorescence; inhibition, % at 8.3 µM; 320,000 tested, 0.15% active; AID 2718; in the data active = inhibition above about 26%, passing the limit was not always enough
APOBEC3A inh: inhibitors of human APOBEC3A DNA deaminase | recombinant A3A, FAM/TAMRA ssDNA deamination fluorescence | P31941 | 330,000 tested, 0.41% active | inhibition, % at 20 µM;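 active = at least 40% inhibition at 20 µM here, with at most 30% in a related deaminase screen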;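 note: plate controls were A3A with DMSO for no effect and wells lacking A3A enzyme for full effect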
Numbers without * were called inactive. Shown are actives, neighbours in structure and some others; about 1.4% of the full set was active somewhere.

COc1ccc(NS(=O)(=O)c2cc(NC(=O)C3CC3)ccc2N2CCCCC2)cc1 was read as LANA-H2A inh -1, A3G deaminase -3, HDAC3 inh 13 and APOBEC3A inh 0.
Screening CCOc1cc(C(=O)N=c2sccn2C)ccc1OC(F)F returned LANA-H2A inh 20*, A3G deaminase 1, HDAC3 inh 7 and APOBEC3A inh 3.
COc1ccc(N2CCN(C(=O)C3CCN(S(=O)(=O)c4ccc5c(c4)oc(=O)n5C)CC3)CC2)cc1 was read as LANA-H2A inh -5, A3G deaminase 3, HDAC3 inh 2 and APOBEC3A inh -2.
CN(C)c1ccc(-c2cc([C@H]3[C@@H]4C=CCC[C@@]4(C)C(=O)N3Cc3ccccc3)ccc2F)cc1 was read as LANA-H2A inh 14*, A3G deaminase -6, HDAC3 inh 0 and APOBEC3A inh -3.
COCCNC(=O)CN(Cc1ccc2c(c1)OCO2)C(=O)CCC(=O)Nc1nccs1 was read as LANA-H2A inh 18*, A3G deaminase -8, HDAC3 inh -1 and APOBEC3A inh -5.
Screening CC(C)[C@H](NC(=O)c1c(F)cccc1F)C(=O)OCC(=O)NC(=O)NC1CCCC1 returned LANA-H2A inh 14*, A3G deaminase -4, HDAC3 inh -6 and APOBEC3A inh 2.
COc1ccc(N2C(=O)CSC2c2ccccc2[N+](=O)[O-])cc1 (stereo not given) was read as LANA-H2A inh active, A3G deaminase -5, HDAC3 inh -1 and APOBEC3A inh -2.
Screening COc1ccc(C(=O)n2cc(C(=O)c3cc(C)ccc3O)cn2)cc1OC returned LANA-H2A inh -2, A3G deaminase -7, HDAC3 inh 53* and APOBEC3A inh -5.
For CN(C)C(=O)CSc1nc2cc(S(=O)(=O)N3CCOCC3)ccc2o1 the results were LANA-H2A inh 9, A3G deaminase 23, HDAC3 inh -2 and APOBEC3A inh -1.
For CCCCN1C(=O)c2cccc3cc(O)cc(c23)C1=O the results were LANA-H2A inh 1, A3G deaminase -2, HDAC3 inh -6 and APOBEC3A inh 0.
Screening CC(C(=O)Oc1ccc2c(c1)OCO2)N1C(=O)c2ccccc2C1=O (stereo not given) returned LANA-H2A inh 21*, A3G deaminase -5, HDAC3 inh 6 and APOBEC3A inh -4.
Screening CCCCC(=O)Nc1ccc(NC(=O)c2ccco2)cn1 returned LANA-H2A inh 11*, A3G deaminase -4, HDAC3 inh 2 and APOBEC3A inh 2.
CCN(CC)C(=S)SSC(=S)N(CC)CC was read as LANA-H2A inh 20*, A3G deaminase 7, HDAC3 inh 1 and APOBEC3A inh -1.
CCOc1cc(/C=C2\CCCC(C(=O)C(F)(F)F)=C2O)ccc1O was read as LANA-H2A inh 2, A3G deaminase -2, HDAC3 inh 35* and APOBEC3A inh 2.
For COc1ccccc1N1CCN(C(=O)c2ccco2)CC1 the results were LANA-H2A inh 17*, A3G deaminase -8, HDAC3 inh -8 and APOBEC3A inh -6.
`CC(C)Cc1ccc(CN2CCCC(NC(=O)c3ccoc3)C2)cc1` (stereo not given) gave LANA-H2A inh 3, A3G deaminase 9 and APOBEC3A inh 0.
Cn1c(=O)c(NC2CCCCC2)c2c3c(cccc31)C(=O)c1ccccc1-2 was read as A3G deaminase -196 and APOBEC3A inh -108.
For COc1cccc(NC(=O)C2CC(=O)OC23CCOC(C)(C)C3)c1 (stereo not given) the results were LANA-H2A inh 13*, A3G deaminase -6, HDAC3 inh -3 and APOBEC3A inh 1.
For Cc1cc(C)c(NC(=O)c2ccccc2CCc2ccccc2)c(C)c1 the results were LANA-H2A inh 4, A3G deaminase 0, HDAC3 inh 4 and APOBEC3A inh 0.
`CN(CC(=O)NCCCN1CCOCC1)S(=O)(=O)c1cc(Cl)ccc1Cl` gave LANA-H2A inh -2, A3G deaminase -4, HDAC3 inh -2 and APOBEC3A inh -3.
`CCC1CCCCN1C(=O)COc1cc(=O)n(C)c2ccccc12` (stereo not given) gave LANA-H2A inh -1, A3G deaminase -8, HDAC3 inh -3 and APOBEC3A inh -1.
For CCN(CC)C(=O)COC(=O)c1ccc(C)c(NC(=O)c2ccco2)c1 the results were LANA-H2A inh -2, A3G deaminase -5, HDAC3 inh 5 and APOBEC3A inh -1.
For CCCC(=O)n1nc(-c2ccco2)nc1SCc1ccccc1 the results were LANA-H2A inh 2, A3G deaminase -7, HDAC3 inh 48* and APOBEC3A inh -3.
